How the values were obtained:
Experiment in all cases: log2 ratio of Biotin-Ahx-Ub-VS probe labelling (fragment/DMSO); higher = less target engagement (more negative = stronger competition), active = hit call of the paper (q ≤ 0.05, log2 ratio ≤ -1)
Settings in all cases: compound concentration: 200 uM; treatment time: 3 h
USP19 = target: T1, USP19 (UniProt O94966)
T1 sequence (whole entry): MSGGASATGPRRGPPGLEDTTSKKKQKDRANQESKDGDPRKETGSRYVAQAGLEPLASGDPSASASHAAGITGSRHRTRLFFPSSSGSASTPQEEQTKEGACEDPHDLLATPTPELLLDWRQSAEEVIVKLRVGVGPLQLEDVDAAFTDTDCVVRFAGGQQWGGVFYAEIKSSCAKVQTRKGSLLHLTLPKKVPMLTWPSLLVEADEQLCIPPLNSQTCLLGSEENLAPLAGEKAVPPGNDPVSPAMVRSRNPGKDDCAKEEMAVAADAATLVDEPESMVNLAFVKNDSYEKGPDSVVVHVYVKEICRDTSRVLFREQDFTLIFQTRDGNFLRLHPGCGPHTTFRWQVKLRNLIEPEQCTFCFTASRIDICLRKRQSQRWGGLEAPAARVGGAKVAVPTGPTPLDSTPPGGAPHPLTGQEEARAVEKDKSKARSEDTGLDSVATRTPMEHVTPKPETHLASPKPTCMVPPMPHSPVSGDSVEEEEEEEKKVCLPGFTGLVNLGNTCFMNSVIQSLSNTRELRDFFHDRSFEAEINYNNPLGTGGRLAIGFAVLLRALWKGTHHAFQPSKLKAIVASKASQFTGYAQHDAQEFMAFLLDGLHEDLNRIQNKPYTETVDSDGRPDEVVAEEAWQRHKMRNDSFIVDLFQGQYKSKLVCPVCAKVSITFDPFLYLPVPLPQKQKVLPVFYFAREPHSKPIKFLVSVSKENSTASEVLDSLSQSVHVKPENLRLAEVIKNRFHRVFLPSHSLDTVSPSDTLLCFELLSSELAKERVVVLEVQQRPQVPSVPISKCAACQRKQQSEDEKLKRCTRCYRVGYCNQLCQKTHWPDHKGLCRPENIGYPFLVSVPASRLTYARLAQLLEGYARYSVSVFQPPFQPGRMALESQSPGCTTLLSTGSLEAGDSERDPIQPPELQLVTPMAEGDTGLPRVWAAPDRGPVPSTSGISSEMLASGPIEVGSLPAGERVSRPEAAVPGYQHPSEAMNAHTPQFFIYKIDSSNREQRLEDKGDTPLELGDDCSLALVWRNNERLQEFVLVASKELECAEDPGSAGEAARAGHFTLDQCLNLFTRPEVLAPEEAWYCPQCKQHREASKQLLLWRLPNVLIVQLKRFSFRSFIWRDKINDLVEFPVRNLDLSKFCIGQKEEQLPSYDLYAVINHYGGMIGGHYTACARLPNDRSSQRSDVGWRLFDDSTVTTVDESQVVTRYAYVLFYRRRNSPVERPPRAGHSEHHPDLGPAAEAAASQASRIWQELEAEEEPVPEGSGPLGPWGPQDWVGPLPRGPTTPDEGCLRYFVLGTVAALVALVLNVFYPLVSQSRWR
Method in brief: (§1)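 HEK293T lysate (495 µg per sample, in Tris/CHAPS/IGEPAL buffer with protease inhibitors) was treated in triplicate with fragment at 200 µM or with DMSO for 3 h. It was then treated with Biotin-Ahx-Ub-VS (0.5 µM final) for 1 h. Labelled DUBs were NeutrAvidin-enriched, digested with LysC and trypsin, and run by diaPASEF LC-MS/MS. Spectronaut label-free quantities were global-median-normalised. Values are average log2 ratios fragment/DMSO by unpaired t-test, using proteins with ≥2 unique peptides.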

USP24 = USP24 (UniProt Q9UPU5)
Method in brief: as §1

USP25 = target: T2, USP25 (UniProt Q9UHP3)
T2 sequence (whole entry): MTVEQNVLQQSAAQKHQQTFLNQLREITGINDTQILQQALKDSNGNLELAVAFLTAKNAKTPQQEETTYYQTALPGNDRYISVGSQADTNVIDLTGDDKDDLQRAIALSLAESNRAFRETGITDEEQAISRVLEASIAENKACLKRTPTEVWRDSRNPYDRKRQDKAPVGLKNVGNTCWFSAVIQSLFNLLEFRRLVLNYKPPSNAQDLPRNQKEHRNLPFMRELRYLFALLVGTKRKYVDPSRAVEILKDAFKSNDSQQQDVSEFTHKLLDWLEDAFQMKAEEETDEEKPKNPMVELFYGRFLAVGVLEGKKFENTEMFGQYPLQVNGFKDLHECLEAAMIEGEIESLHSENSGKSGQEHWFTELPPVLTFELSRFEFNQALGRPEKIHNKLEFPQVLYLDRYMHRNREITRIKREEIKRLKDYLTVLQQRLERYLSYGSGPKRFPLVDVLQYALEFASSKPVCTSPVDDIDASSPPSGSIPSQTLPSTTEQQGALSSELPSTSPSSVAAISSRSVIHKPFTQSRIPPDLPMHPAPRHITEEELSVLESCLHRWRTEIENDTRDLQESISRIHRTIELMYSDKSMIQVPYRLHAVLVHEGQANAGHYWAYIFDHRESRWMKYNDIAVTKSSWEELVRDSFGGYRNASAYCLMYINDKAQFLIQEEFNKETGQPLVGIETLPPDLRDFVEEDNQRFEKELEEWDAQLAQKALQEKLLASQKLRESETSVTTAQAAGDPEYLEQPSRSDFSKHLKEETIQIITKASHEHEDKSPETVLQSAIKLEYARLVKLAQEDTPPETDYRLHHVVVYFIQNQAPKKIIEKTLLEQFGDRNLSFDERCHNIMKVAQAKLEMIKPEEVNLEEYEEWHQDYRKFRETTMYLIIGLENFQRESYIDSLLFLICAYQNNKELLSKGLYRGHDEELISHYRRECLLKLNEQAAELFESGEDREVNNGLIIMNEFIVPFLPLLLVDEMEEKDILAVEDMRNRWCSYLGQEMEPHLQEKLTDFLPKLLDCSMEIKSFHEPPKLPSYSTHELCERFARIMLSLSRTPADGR
Method in brief: as §1

USP28 = target: T3, USP28 (UniProt Q96RU2)
T3 sequence (whole entry): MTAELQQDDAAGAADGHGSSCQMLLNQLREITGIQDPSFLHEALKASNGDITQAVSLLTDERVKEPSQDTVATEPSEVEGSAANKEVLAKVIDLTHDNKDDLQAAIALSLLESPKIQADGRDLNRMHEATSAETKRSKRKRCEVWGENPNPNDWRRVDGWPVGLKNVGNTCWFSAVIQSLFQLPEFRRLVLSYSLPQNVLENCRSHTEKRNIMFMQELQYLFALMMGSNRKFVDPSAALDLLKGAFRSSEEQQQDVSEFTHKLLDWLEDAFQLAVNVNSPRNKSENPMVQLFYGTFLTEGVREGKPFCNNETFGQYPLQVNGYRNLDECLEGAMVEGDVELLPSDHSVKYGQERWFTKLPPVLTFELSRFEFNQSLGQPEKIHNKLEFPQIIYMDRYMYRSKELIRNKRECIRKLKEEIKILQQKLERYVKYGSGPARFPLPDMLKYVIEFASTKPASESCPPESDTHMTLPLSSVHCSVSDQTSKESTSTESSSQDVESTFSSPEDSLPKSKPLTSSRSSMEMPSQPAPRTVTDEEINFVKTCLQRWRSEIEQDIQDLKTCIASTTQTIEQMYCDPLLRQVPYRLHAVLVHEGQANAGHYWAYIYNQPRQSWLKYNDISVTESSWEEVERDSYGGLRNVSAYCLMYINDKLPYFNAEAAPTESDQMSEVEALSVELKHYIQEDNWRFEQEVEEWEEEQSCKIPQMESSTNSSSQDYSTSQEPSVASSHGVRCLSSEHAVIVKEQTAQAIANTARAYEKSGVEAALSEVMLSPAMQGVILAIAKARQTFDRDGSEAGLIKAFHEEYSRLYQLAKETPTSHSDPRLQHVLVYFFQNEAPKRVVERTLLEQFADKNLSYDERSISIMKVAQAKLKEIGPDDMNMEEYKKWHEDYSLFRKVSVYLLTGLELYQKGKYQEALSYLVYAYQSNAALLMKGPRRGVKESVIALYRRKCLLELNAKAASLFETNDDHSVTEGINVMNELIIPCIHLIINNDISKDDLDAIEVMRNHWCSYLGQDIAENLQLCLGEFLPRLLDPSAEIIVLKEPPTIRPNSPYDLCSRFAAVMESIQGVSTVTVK
Method in brief: as §1

Measured: log2 ratio of Biotin-Ahx-Ub-VS probe labelling

Sequence of USP24 (Q9UPU5 whole entry): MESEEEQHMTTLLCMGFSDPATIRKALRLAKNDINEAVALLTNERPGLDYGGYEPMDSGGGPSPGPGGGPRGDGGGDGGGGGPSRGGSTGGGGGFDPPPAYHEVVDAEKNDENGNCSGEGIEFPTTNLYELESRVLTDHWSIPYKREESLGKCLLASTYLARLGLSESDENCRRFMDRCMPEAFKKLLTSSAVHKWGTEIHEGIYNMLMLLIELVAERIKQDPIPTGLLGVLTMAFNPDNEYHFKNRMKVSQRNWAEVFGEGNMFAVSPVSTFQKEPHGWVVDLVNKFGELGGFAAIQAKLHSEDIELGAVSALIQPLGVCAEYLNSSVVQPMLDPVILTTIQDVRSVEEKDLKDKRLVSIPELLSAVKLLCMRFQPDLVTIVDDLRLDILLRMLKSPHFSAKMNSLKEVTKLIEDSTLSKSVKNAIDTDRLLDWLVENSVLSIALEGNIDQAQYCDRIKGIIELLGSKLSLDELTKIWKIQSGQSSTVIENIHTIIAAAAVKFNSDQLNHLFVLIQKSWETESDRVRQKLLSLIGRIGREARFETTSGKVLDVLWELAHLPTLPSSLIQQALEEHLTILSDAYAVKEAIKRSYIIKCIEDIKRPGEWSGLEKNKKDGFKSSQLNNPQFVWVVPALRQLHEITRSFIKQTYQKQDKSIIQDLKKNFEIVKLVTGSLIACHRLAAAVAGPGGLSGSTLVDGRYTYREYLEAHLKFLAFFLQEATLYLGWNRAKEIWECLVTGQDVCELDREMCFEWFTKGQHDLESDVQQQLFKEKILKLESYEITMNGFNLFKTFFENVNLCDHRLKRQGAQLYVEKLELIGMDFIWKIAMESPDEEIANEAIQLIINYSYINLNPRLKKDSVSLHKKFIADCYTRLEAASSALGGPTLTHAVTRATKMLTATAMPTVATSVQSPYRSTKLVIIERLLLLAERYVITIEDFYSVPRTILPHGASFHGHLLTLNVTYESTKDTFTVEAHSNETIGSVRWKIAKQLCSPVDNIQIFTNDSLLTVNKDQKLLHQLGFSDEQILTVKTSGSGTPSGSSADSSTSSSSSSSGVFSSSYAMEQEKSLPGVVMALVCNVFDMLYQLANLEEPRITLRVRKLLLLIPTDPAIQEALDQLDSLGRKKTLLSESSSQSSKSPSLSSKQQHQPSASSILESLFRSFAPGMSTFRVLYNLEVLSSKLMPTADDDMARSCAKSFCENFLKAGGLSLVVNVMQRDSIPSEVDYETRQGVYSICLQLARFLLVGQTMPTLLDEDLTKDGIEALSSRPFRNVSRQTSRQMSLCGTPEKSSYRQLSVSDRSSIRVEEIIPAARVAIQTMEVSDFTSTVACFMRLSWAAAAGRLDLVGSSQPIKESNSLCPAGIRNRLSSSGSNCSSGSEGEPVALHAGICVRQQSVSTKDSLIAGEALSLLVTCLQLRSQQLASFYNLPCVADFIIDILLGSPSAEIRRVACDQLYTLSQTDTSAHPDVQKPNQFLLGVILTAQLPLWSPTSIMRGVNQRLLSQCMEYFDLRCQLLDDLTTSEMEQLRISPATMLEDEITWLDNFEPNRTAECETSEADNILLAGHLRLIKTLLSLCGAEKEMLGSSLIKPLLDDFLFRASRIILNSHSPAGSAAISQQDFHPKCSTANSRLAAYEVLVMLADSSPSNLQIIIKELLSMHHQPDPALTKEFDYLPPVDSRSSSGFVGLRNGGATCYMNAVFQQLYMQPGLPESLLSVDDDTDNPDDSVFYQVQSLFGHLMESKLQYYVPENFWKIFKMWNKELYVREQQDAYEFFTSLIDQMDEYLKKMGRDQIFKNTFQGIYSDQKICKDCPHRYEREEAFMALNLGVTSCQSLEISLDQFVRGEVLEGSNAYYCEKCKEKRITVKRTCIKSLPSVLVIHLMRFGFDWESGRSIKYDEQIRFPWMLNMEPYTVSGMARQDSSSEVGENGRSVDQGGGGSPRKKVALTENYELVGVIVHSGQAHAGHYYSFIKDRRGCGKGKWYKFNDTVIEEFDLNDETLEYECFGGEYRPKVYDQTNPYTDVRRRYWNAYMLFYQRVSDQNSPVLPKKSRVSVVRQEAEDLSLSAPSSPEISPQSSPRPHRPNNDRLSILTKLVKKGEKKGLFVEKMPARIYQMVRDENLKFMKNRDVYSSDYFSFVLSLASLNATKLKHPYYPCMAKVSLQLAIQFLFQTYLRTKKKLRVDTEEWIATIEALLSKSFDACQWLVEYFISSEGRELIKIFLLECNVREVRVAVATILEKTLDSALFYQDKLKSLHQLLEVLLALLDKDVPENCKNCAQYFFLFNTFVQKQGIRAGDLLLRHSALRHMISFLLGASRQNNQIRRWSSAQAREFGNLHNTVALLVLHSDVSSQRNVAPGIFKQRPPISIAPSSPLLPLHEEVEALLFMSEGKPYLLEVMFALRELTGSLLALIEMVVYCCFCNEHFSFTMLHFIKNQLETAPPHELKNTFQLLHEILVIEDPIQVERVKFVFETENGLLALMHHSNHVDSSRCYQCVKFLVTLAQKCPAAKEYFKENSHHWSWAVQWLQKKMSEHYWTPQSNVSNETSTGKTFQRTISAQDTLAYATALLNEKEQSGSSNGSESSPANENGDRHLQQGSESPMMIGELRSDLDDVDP

O=C(CCl)NCc1ccc2c(c1)OCO2
inactive: USP19 -0.272 | USP24 -0.3 | USP25 -0.0121 | USP28 -0.566

— the supplement of paper PMC11732987, “Enantioselective OTUD7B fragment discovery through chemoproteomics screening and high-throughput optimisation” (Communications Chemistry, 2025)
